About 79,000 compounds went through this panel and 15% of them were active in at least one assay; those are over-represented in the sample as a whole. Active and inactive are the calls of the source. No stated cut-off is given here; in the data, active means growth inhibition above about 70%; inactive means the rest.
Key:
[1] = NCI Yeast Anticancer Drug Screen. Data for the wt1 strain (AID 149);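 further: 0% = growth of vehicle-treated wt1 cultures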; conditions: S. cerevisiae wt1 strain (SPY 50644) growth inhibition, active compounds read high
In short: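 wt1 yeast, compound-treated; % growth inhibition vs vehicle control.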

[2] = NCI Yeast Anticancer Drug Screen. Data for the rad50EPP+ strain (AID 151);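 further: 0% = growth of vehicle-treated control cultures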; conditions: S. cerevisiae rad50 mutant strain, active compounds read high
In short: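 Read-out is yeast growth inhibition relative to vehicle; cells used were the rad50EPP+ strain.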

[3] = NCI Yeast Anticancer Drug Screen. Data for the mgt1 strain (AID 153); conditions: S. cerevisiae mgt1 mutant growth inhibition, active compounds read high
In short: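 Measured: inhibition of mgt1 yeast growth by compound, normalized to vehicle-treated cultures.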

[4] = NCI Yeast Anticancer Drug Screen. Data for the rad50 strain (AID 155);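 further: 0% = growth of vehicle-only cultures of the same strain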; conditions: S. cerevisiae rad50 strain growth inhibition, active compounds read high
In short: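 Genetically altered yeast (DNA repair pathway); compound treatment; growth inhibition vs vehicle ctrl.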

[5] = NCI Yeast Anticancer Drug Screen. Data for the mec2-1 strain (AID 157); conditions: S. cerevisiae mec2-1 strain, active compounds read high
In short: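 Using mec2-1 yeast: add compound, measure growth, express inhibition versus vehicle-treated cultures.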

[6] = NCI Yeast Anticancer Drug Screen. Data for the rad14 strain (AID 159);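 further: 0% = growth of vehicle-treated control cultures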; conditions: S. cerevisiae rad14 strain growth inhibition, active compounds read high
In short: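 Test compounds were applied to a repair-deficient yeast strain. Its growth was then compared with that of cultures given vehicle alone, and inhibition was expressed relative to those controls.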

[7] = NCI Yeast Anticancer Drug Screen. Data for the sgs1 mgt1 strain (AID 161);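 further: 0% = growth of cultures given vehicle only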; conditions: S. cerevisiae sgs1 mgt1 strain, active compounds read high
In short: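 Growth of a repair-deficient yeast mutant was monitored after compound treatment and expressed as inhibition relative to vehicle-treated cultures.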

[8] = NCI Yeast Anticancer Drug Screen. Data for the CLN2oe strain (AID 163);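 further: 0% = growth of vehicle-only control cultures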; conditions: S. cerevisiae CLN2oe strain, active compounds read high
In short: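 Whole-cell yeast growth assay. A strain engineered for altered cell-cycle control received compound, and inhibition relative to vehicle-treated cultures was recorded.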

[9] = NCI Yeast Anticancer Drug Screen. Data for the cln2 rad14 strain (AID 165);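 further: 0% = growth equal to vehicle treated cultures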; conditions: S. cerevisiae cln2 rad14 strain, active compounds read high
In short: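 Yeast strain cln2 rad14, bearing defects in cell cycle control and DNA repair, serves as the test system; values reflect growth inhibition compared with vehicle.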

[10] = NCI Yeast Anticancer Drug Screen. Data for the bub3 strain (AID 167); conditions: S. cerevisiae bub3 mutant strain, active compounds read high
In short: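 Yeast carrying a defined mutation is treated with each compound, and growth is compared with that of vehicle-exposed cells to give inhibition.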

[11] = NCI Yeast Anticancer Drug Screen. Data for the wt2 strain (AID 169);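 further: 0% = growth of vehicle-treated yeast cultures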; conditions: S. cerevisiae wt2 strain growth inhibition, active compounds read high
In short: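 Treated yeast vs. vehicle-treated yeast: growth inhibition determined.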

[12] = NCI Yeast Anticancer Drug Screen. Data for the mlh1 strain (AID 171);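 further: 0% = growth of vehicle-treated control cultures of the same strain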; conditions: S. cerevisiae mlh1 strain growth inhibition, active compounds read high
In short: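 A yeast strain with a defined genetic lesion serves as the test organism. Cultures receive compound or vehicle, and growth is measured.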

[13] = NCI Yeast Anticancer Drug Screen. Data for the sgs1 strain (AID 173);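 further: 0% = growth of vehicle-only control cultures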; conditions: S. cerevisiae sgs1 mutant, active compounds read high
In short: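 A genetically defined yeast mutant is incubated with the test compound, and its growth is compared to that of the same strain given vehicle.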

[14] = NCI Yeast Anticancer Drug Screen. Data for the mlh1 rad18 strain (AID 175); conditions: S. cerevisiae mlh1 rad18 strain growth inhibition, active compounds read high
In short: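 Steps: expose repair-defective yeast to compound; measure growth; express inhibition against vehicle-treated controls.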

[15] = NCI Yeast Anticancer Drug Screen. Data for the rad18 strain (AID 177); conditions: S. cerevisiae rad18 mutant growth inhibition, active compounds read high
In short: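 Measured value is growth inhibition of a yeast strain bearing a DNA repair alteration, referenced to vehicle-treated cells.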

[16] = at 5.0 µM (retest, dose inferred, filed as 0.5)
[17] = at 50.0 µM (retest, dose inferred, filed as 5.0)

Measured: growth inhibition

CCCCCc1c(CCCC)c(=O)[nH]c2cc(CNCC(OC)OC)ccc12
inactive: [1]; at 1.2 µM 1% | [1]; at 3.7 µM 7% | [1]; at 11.0 µM 20% | [2]; at 1.2 µM -8% | [2]; at 3.7 µM -9% | [2]; at 11.0 µM 3% | [2]; at 33.0 µM 10% | [3]; at 1.2 µM -15% | [3]; at 3.7 µM -11% | [3]; at 11.0 µM 58% | [4]; at 1.2 µM 14% | [4]; at 3.7 µM 19% | [4]; [16] 8% | [4]; at 11.0 µM 52% | [5]; at 1.2 µM -9% | [5]; at 3.7 µM -9% | [5]; [16] -7% | [5]; at 11.0 µM 7% | [6]; at 1.2 µM -23% | [6]; at 3.7 µM 24% | [7]; [16] 8% | [7]; [17] 46% | [8]; at 1.2 µM 0% | [8]; at 3.7 µM 11% | [8]; at 11.0 µM 63% | [9]; [16] 26% | [10]; at 1.2 µM -6% | [10]; at 3.7 µM 4% | [10]; [16] 19% | [10]; at 11.0 µM 31% | [11]; at 1.2 µM 7% | [11]; at 3.7 µM 11% | [11]; at 11.0 µM 28% | [12]; at 1.2 µM -5% | [12]; at 3.7 µM 13% | [12]; at 11.0 µM 52% | [13]; at 1.2 µM 10% | [13]; at 3.7 µM 23% | [13]; at 11.0 µM 69% | [14]; [16] 50% | [15]; at 1.2 µM 10% | [15]; at 3.7 µM 19% | [15]; at 11.0 µM 14%
active: [1]; at 33.0 µM 98% | [1]; at 100.0 µM 94% | [2]; at 100.0 µM 93% | [3]; at 33.0 µM 98% | [3]; at 100.0 µM 94% | [4]; at 33.0 µM 98% | [4]; [17] 96% | [4]; at 50.0 µM 88.9% | [4]; at 100.0 µM 93% | [5]; at 33.0 µM 98% | [5]; [17] 98% | [5]; at 50.0 µM 91.3% | [5]; at 100.0 µM 95% | [6]; at 11.0 µM 89% | [6]; at 33.0 µM 98% | [6]; at 100.0 µM 93% | [7]; at 50.0 µM 91% | [8]; at 33.0 µM 98% | [8]; at 100.0 µM 94% | [9]; [17] 95% | [9]; at 50.0 µM 86.5% | [10]; at 33.0 µM 98% | [10]; [17] 97% | [10]; at 50.0 µM 91.2% | [10]; at 100.0 µM 94% | [11]; at 33.0 µM 98% | [11]; at 100.0 µM 94% | [12]; at 33.0 µM 98% | [12]; at 100.0 µM 95% | [13]; at 33.0 µM 99% | [13]; at 100.0 µM 95% | [14]; [17] 96% | [14]; at 50.0 µM 87% | [15]; at 33.0 µM 98% | [15]; at 100.0 µM 94%

CCN1CCC(O)(c2ccc(Oc3ccc(Cl)cc3)cc2)C(C(=O)c2ccc(Oc3ccc(Cl)cc3)cc2)C1 (stereo unspecified)
inactive: [1]; at 1.2 µM -51% | [1]; at 3.7 µM -27% | [1]; at 11.0 µM -44% | [1]; at 33.0 µM -46% | [1]; at 100.0 µM -8% | [2]; at 1.2 µM -7% | [2]; at 3.7 µM 0% | [2]; at 11.0 µM 4% | [2]; at 33.0 µM -2% | [2]; at 100.0 µM 7% | [3]; at 1.2 µM 30% | [3]; at 3.7 µM 64% | [3]; at 11.0 µM 42% | [3]; at 33.0 µM 47% | [3]; at 100.0 µM 59% | [4]; at 1.2 µM -20% | [4]; at 3.7 µM -7% | [4]; [16] 51% | [4]; at 11.0 µM -8% | [4]; at 33.0 µM -30% | [4]; [17] 7% | [4]; at 100.0 µM -6% | [5]; at 1.2 µM 0% | [5]; at 3.7 µM 28% | [5]; [16] 68% | [5]; at 11.0 µM 26% | [5]; at 33.0 µM 1% | [5]; [17] -2% | [5]; at 100.0 µM 8% | [6]; at 1.2 µM -4% | [6]; at 3.7 µM 16% | [6]; at 11.0 µM 11% | [6]; at 33.0 µM 21% | [6]; at 100.0 µM 45% | [8]; at 1.2 µM 28% | [8]; at 3.7 µM 44% | [8]; at 11.0 µM 35% | [8]; at 33.0 µM 33% | [8]; at 100.0 µM 16% | [9]; [16] 23% | [10]; at 1.2 µM 22% | [10]; at 3.7 µM 39% | [10]; at 11.0 µM 50% | [10]; at 33.0 µM 39% | [10]; at 100.0 µM 51% | [11]; at 1.2 µM -21% | [11]; at 3.7 µM 35% | [11]; at 11.0 µM 5% | [11]; at 33.0 µM -13% | [11]; at 100.0 µM 23% | [12]; at 1.2 µM -1% | [12]; at 3.7 µM -4% | [12]; at 11.0 µM -8% | [12]; at 33.0 µM -4% | [12]; at 100.0 µM 0% | [13]; at 1.2 µM -27% | [13]; at 3.7 µM 63% | [13]; at 11.0 µM 20% | [13]; at 33.0 µM 11% | [13]; at 100.0 µM 33% | [14]; [17] 18% | [15]; at 1.2 µM -6% | [15]; at 3.7 µM 20% | [15]; at 11.0 µM -1% | [15]; at 33.0 µM -4% | [15]; at 100.0 µM 7%
active: [4]; at 50.0 µM 83% | [5]; at 50.0 µM 93.2% | [7]; [16] 97% | [7]; [17] 98% | [7]; at 50.0 µM 89.2% | [9]; [17] 98% | [9]; at 50.0 µM 87.5% | [10]; [16] 87% | [10]; [17] 98% | [10]; at 50.0 µM 90.2% | [14]; [16] 82% | [14]; at 50.0 µM 90.5%
